The source of these data is the supplement of paper PMC11417369.

Whole data set: some 25,000 sequences, median “ln(normalized median fluorescence intensity)” near 7.1, cut for the highest 2% near 10. The entries come from a sample that favours the highest values as a whole.

In this assay the test system is PfSIP2 AP2 domain 1 (GST-tagged). The assay is described as follows: gcPBM binding intensity (ln(normalized median fluorescence intensity)); higher = stronger DNA binding. In outline: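 Binding intensity is defined as the maximum Masliner-normalised natural-log median intensity across replicate spots for either probe orientation. It was measured on an Agilent 4 × 180k array of primer-extended double-stranded 36-bp intergenic genomic probes and negative controls, to which GST-tagged P. falciparum DNA-binding domains made in E. coli were applied for 1 h in 1× PBS with 1% milk, 0.2 mg/ml BSA, 0.5% salmon testes DNA and 0.03% Triton X-100. Detection was by Alexa488 anti-GST antibody and scanning at 488 nm.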
With “TCATATATATTATACACACACATATATAAATATATA [CACACA_site967]”, the “gcPBM binding intensity (ln)” value turned out to be 7.03. With “TATAACACACAATGATGTACATTACATTATTTTTTA [XGTACX_site2076]” the figure was 7.06.

For the sequence “AATGTACCCACACCCACACACAAACAAATATATATA [CACACA_site2751]”, the “gcPBM binding intensity (ln)” value is 7.47. With “TTCAAACATATTAATTGTACATACAACAAAACCATG [XGTACX_site5149]” the figure was 7.13; with “ATGTTATATATGTATTGTACGTATTTTGTATATTAT [XGTACX_site6607]”, 7.4; with “AAAAAAAAAAAAAAAGGTACAGTAAAAAATTCCTCT [XGTACX_site5947]”, 7.41. “GACTACACACAAGGGTGTACATATATATTATATATA [XGTACX_site2247]”: the “gcPBM binding intensity (ln)” value worked out at 7.31.

On to “TTTTTATTTATATGATACTTATATATATATATATAT [CACACA_negctrl_site462]”, for which the “gcPBM binding intensity (ln)” value is 9.5. For “AAATACTTAACATTGGTGCATATTTGTAAAATTATT [GTGCAC_site9515]”, the “gcPBM binding intensity (ln)” value amounted to 10.7. For the sequence “ATTTTCTTTTCCATAGTGCAATATAATTATCCATCA [GTGCAC_site9547]”, the “gcPBM binding intensity (ln)” value stood at 8.36. For “TTCTTTTTAATGTCGGTGCAACTCCATAAAAACAAA [GTGCAC_site9488]”, the “gcPBM binding intensity (ln)” value is 10.8.

For “ATGAATAAATAGGTCACACACAAATATATATAAATA [CACACA_site2416]”, the “gcPBM binding intensity (ln)” value came out at 6.98. As for “ACCTATTTCAAACACACACACACACCCACAAACATA [CACACA_site977]”, the figure is 7.62. With “ATGGTGCAACATTATGCACACCGTTAAATAACTAAT [CACACA_site9280]” the figure was 11.8; with “ATTATTATTATATATGCATGTAAAATATTAAAGTAC [TGCATGCA_site914]”, 7.59. As for “AAAAAAAAAAAAGATACACACAAAAATGGATATATA [CACACA_site7069]”, the figure is 6.77; as for “GTACATTGTAAGGATGGAAAAGCTAAACATTATAAT [XGTACX_negctrl_site339]”, 6.99; as for “GACTGAACAACATAATGTACATTTATAAGTATATAT [XGTACX_site3813]”, 7.15. As to “TTGTATATTTTATGTACACACAATAAGTTAATATAA [CACACA_site4655]”, the “gcPBM binding intensity (ln)” value was 7.29. Take “TTTTTTAGATTACATAAATATAAATATAAATATATA [GTGCAC_negctrl_site459]”: the “gcPBM binding intensity (ln)” value amounted to 6.68. With “CAGGGCAGGGGGAAGGGTACACATAAAAGAAAATAA [XGTACX_site172]” the figure was 8.34. With “AAAAAAAGAAATTAGGTGCATAGCATTAACCGATAA [GTGCAC_site9582]”, the “gcPBM binding intensity (ln)” value stood at 10.1. As for “TTGTTCTTTTTTTTTTTATTTTTTAATTTGAAAAGA [CACACA_negctrl_site209]”, the figure is 7.03. As for “TACATGCTTATTTTAACACACAAATGGTAGTAATAA [CACACA_site766]”, the figure is 6.93; as for “ATATGTTATATAAATATATATATATATATATATATA [TGCATGCA_negctrl_site594]”, 9.55.

On to “ATATTTAAAGAATAAGTGCAAAATGTAATTAATTTT [GTGCAC_site9901]”, for which the “gcPBM binding intensity (ln)” value was 7.91. With TTTATAAAGGGAAAGGTGCAAAAGGTGAAAGTTTTA the figure was 10.8; with “AAAATATAAATTCATGTGCACATATATATTTTGTTA [GTGCAC_site9782]”, 8.24; with “AAAAAACACGCGCACACACACACACGCGCCCACATA [CACACA_site7106]”, 7.16.

In the case of “ATAATGTAAAAGTAAACACACACATATATATATACA [CACACA_site8793]”, the “gcPBM binding intensity (ln)” value was 7.06. As for “ATAAAAATAAAAAGTGTGCACACAAAAATATATATA [GTGCAC_site9931]”, the figure is 8.78.

Turning to TATTTCACTTTTTGTCTGCACTAAAATTTTATGGTA, the “gcPBM binding intensity (ln)” value worked out at 7.74. As for AAAAACAAACTGTGCATGCACCAAAAAAAAAAAAAA, the figure is 10.4; as for “AGAATGAAATAATATACACACAAAGGAAAAATGTAA [CACACA_site3911]”, 6.76; as for “TTTTTAATTTTATATACACACATAAAATATATGAAG [CACACA_site3145]”, 7.01. For “TAAATATATATATGTGTGCACTTCTTCATTTTAATA [GTGCAC_site9537]”, the “gcPBM binding intensity (ln)” value came out at 9.97. As for “TGTCGGCTTAGATTAGTGCACTGAAAAATGAAGTAT [GTGCAC_site9919]”, the figure is 10.5; as for “AGCATTTTAAGTTATACACACATTTTGAATCTATAT [CACACA_site7599]”, 6.89. On to “CATAAAAATGAACATACACACATATATTTATTTATA [CACACA_site7222]”, for which the “gcPBM binding intensity (ln)” value came out at 6.85.

Take “TAATATGAAAAGTGTACACACGCACAGACAAAAAAA [CACACA_site5594]”: the “gcPBM binding intensity (ln)” value came to 7.33. Turning to “AGCATTTTTCATTTTGCACACATGTTTTATGTGTAT [CACACA_site3454]”, the “gcPBM binding intensity (ln)” value was 7.11. With “TATATATTGTTATATACACACATGTATTTAAAAAAT [CACACA_site5737]” the figure was 6.91; with “TTAATATAATTAAAATGTACTTATTTGTAAACATTA [XGTACX_site6313]”, 6.78.

In the case of “TGTGCCCAAAATTATGCACACACCTAAAATTAATTT [CACACA_site2914]”, the “gcPBM binding intensity (ln)” value was determined as 7.79. With “AATAGAAAAAAATAAGTGCATTTTGGTATTCATCAT [GTGCAC_site9614]” the figure was 8.14; with “ATGTATATAATATTATGTACATATATGAAATATTTT [XGTACX_site8168]”, 7.02; with “ATATTTTATAATTTTACACACCATATAAAATAATTC [CACACA_site2797]”, 7.16.

With “AATATTTATGGGTGCACACAAACATACAGATATATA [CACACA_site5810]”, the “gcPBM binding intensity (ln)” value amounted to 12.1.

“TACAAAAAAGAAGATATTCAAACAAAAACAAAAAAA [CACACA_negctrl_site1126]”: the “gcPBM binding intensity (ln)” value amounted to 6.8. With “GACACCCATAAATATACACACGCACAACACAAAATA [CACACA_site8944]” the figure was 7.67; with “TAATATAAAGGAAAAGAAAAGAAAAGAATATACAAT [CACACA_negctrl_site1369]”, 6.69; with “TGTGCACGCATATACACACACAAATACAATGATAAA [CACACA_site6656]”, 10.6. Turning to “GAATGTCTAATTTTGATGCACACTTTTGTGCAATTA [CACACA_site2902]”, the “gcPBM binding intensity (ln)” value was found to be 8.6. As for “TCCCCTTAATTTAAAACACACAAACAAATAAGTTAG [CACACA_site5973]”, the figure is 6.91; as for “ATATATTTTTTTTTTTGTACGTATATTTATATAATT [XGTACX_site8719]”, 7.1. With “AAAAAAAAAAAAAGTGCACACGATTTAAGGCCTATA [CACACA_site2823]” the figure was 10.9; with “ATATATATATTTATATTTATATGTAAATATCAACGT [TGCATGCA_negctrl_site32]”, 8.59.
